The source of these data is PubChem BioAssay (NCI).

The nature of assay [1]: NCI Yeast Anticancer Drug Screen. Data for the rad50 strain (AID 155).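 Note: 0% = growth of vehicle-only cultures of the same strain.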 The settings on record: S. cerevisiae rad50 strain growth inhibition, active compounds read high. The gist of the method: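 Readout: growth inhibition relative to vehicle-treated cultures. Compound exposure was carried out in a genetically defined yeast strain deficient in DNA damage repair.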
Assay [2] is described as follows: NCI Yeast Anticancer Drug Screen. Data for the mec2-1 strain (AID 157). The settings on record: S. cerevisiae mec2-1 strain, active compounds read high. The method in brief:
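Cells of the genetically defined mec2-1 yeast strain are incubated with test compound. Inhibition of growth is calculated against vehicle-treated controls.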

Assay [3] can be described thus: NCI Yeast Anticancer Drug Screen. Data for the sgs1 mgt1 strain (AID 161).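 Note: 0% = growth of cultures given vehicle only.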 The settings on record: S. cerevisiae sgs1 mgt1 strain, active compounds read high. The gist of the method: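 Genetically altered yeast, compound exposure, growth inhibition relative to vehicle.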
Assay [4] is described as follows: NCI Yeast Anticancer Drug Screen. Data for the cln2 rad14 strain (AID 165).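 Note: 0% = growth equal to vehicle treated cultures.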 The settings on record: S. cerevisiae cln2 rad14 strain, active compounds read high. The method in brief:
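The screen exposed genetically defined yeast (cln2 rad14) to test compounds and scored growth inhibition relative to vehicle-treated controls.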

Assay [5] in a line: NCI Yeast Anticancer Drug Screen. Data for the bub3 strain (AID 167). The settings on record: S. cerevisiae bub3 mutant strain, active compounds read high. The gist of the method:
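Readout: yeast growth inhibition, expressed relative to vehicle-only wells. The test organism is a mutant strain from a panel with lesions in DNA repair or checkpoint genes.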

Assay [6] in a line: NCI Yeast Anticancer Drug Screen. Data for the mlh1 rad18 strain (AID 175). The settings on record: S. cerevisiae mlh1 rad18 strain growth inhibition, active compounds read high. The gist of the method: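 Compound-treated yeast growth, normalised to vehicle controls. Strain bears defined DNA repair mutations.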
The mark [7] stands for this setting: at 5.0 µM (retest, dose inferred, filed as 0.5).
Setting [8] is: at 50.0 µM (retest, dose inferred, filed as 5.0).

The panel holds about 79,000 compounds, 15% with a hit somewhere; the sample as a whole holds those more often. Unmarked numbers belong to inactive results. Activity calls are given as the source filed them. Cut-off read from the data, not from the text of the source: active = growth inhibition above about 70%; inactive = the rest.

As for `c1ccc(C[As+](c2ccccc2)(c2ccccc2)c2ccccc2)cc1`, the growth inhibition was 24% in assay [1] (setting [7]); 92% (active) in assay [1] (setting [8]); 97.3% (active) in assay [1] (at 50.0 µM); 4% in assay [2] (setting [7]); 94% (active) in assay [2] (setting [8]); 97.7% (active) in assay [2] (at 50.0 µM). Besides, the growth inhibition in assay [3] (setting [7]) was 1%; in assay [3] (setting [8]), 89% (active); in assay [3] (at 50.0 µM) it was 98.8% (active); in assay [4] (setting [7]) it was 1%; in assay [4] (setting [8]), 75% (active); in assay [4] (at 50.0 µM) it was 94.7% (active). For the same molecule, the growth inhibition in assay [5] (setting [7]) is 4%; in assay [5] (setting [8]), 96% (active); in assay [5] (at 50.0 µM), 93% (active); in assay [6] (setting [7]) it was 11%; in assay [6] (setting [8]) it was 89% (active); in assay [6] (at 50.0 µM), 97.7% (active).

As for `C[C@H](N)C(=O)N[C@@H]1[C@H]2C(=C(O)C[C@@H](O)[C@@H]2O)C(=O)O[C@]1(C)C(Cl)Cl`, the growth inhibition in assay [1] (setting [7]) was 18%; in assay [1] (setting [8]), 22%; in assay [1] (at 50.0 µM), 17.1%; in assay [2] (setting [7]), 7%; in assay [2] (setting [8]), 26%; in assay [2] (at 50.0 µM), 13.1%. Also, the growth inhibition in assay [3] (setting [7]) is 12%; in assay [3] (setting [8]), 25%; in assay [3] (at 50.0 µM), 6.6%; in assay [4] (setting [7]) it was 18%; in assay [4] (setting [8]) it was 53%; in assay [4] (at 50.0 µM), 44.9%. Moreover, the growth inhibition in assay [5] (setting [7]) was 7%; in assay [5] (setting [8]) it was 26%; in assay [5] (at 50.0 µM) it was 30.9%; in assay [6] (setting [7]) it was 6%; in assay [6] (setting [8]), 25%; in assay [6] (at 50.0 µM), 27.4%.

Turning to `O=C1NC(=O)C(C(c2ccnc3ccccc23)C2C(=O)NC(=O)NC2=O)C(=O)N1`, the growth inhibition in assay [1] (setting [7]) is -6%; in assay [1] (setting [8]), -6%; in assay [1] (at 50.0 µM), 30.1%; in assay [2] (setting [7]), 0%; in assay [2] (setting [8]), -6%; in assay [2] (at 50.0 µM), 34%. The growth inhibition in assay [3] (setting [7]) is -5%; in assay [3] (setting [8]), -4%; in assay [3] (at 50.0 µM), 55.9%; in assay [4] (setting [7]) it was 3%; in assay [4] (setting [8]), -7%; in assay [4] (at 50.0 µM), 62.6%. Moreover, the growth inhibition in assay [5] (setting [7]) was -6%; in assay [5] (setting [8]) it was 5%; in assay [5] (at 50.0 µM), 42.6%; in assay [6] (setting [7]) it was 0%; in assay [6] (setting [8]), -5%; in assay [6] (at 50.0 µM), 35.8%.

On to `O=C(CCN1CC1)NCCc1ccccc1`, for which the growth inhibition was -152% in assay [1] (setting [7]); 90% (active) in assay [1] (setting [8]); 96.6% (active) in assay [1] (at 50.0 µM); -44% in assay [2] (setting [7]); 48% in assay [2] (setting [8]); 83.3% (active) in assay [2] (at 50.0 µM). Besides, the growth inhibition in assay [3] (setting [7]) is -59%; in assay [3] (setting [8]), 84% (active); in assay [3] (at 50.0 µM), 58%; in assay [4] (setting [7]) it was -60%; in assay [4] (setting [8]), 73% (active); in assay [4] (at 50.0 µM), 83.7% (active). The growth inhibition was -72% in assay [5] (setting [7]); 87% (active) in assay [5] (setting [8]); 67.8% in assay [5] (at 50.0 µM); -143% in assay [6] (setting [7]); 90% (active) in assay [6] (setting [8]); 93.7% (active) in assay [6] (at 50.0 µM).

In the case of `CC(C)C1(NC(=O)C2C=C3c4cccc5[nH]cc(c45)CC3N(C)C2)OC2(O)C3CCCN3C(=O)C(Cc3ccccc3)N2C1=O` (stereo unspecified) (tested in a mixture with another compound), the growth inhibition in assay [1] (setting [7]) was 22%; in assay [1] (setting [8]), 97% (active); in assay [1] (at 50.0 µM), 98.2% (active); in assay [2] (setting [7]), 4%; in assay [2] (setting [8]), 99% (active); in assay [2] (at 50.0 µM), 98.6% (active). Also, the growth inhibition is 4% in assay [3] (setting [7]); 96% (active) in assay [3] (setting [8]); 98.7% (active) in assay [3] (at 50.0 µM); 6% in assay [4] (setting [7]); 98% (active) in assay [4] (setting [8]); 96.8% (active) in assay [4] (at 50.0 µM). Further, the growth inhibition in assay [5] (setting [7]) was 7%; in assay [5] (setting [8]), 98% (active); in assay [5] (at 50.0 µM) it was 97.5% (active); in assay [6] (setting [7]), 6%; in assay [6] (setting [8]), 98% (active); in assay [6] (at 50.0 µM) it was 96.8% (active).

Take `Cc1ccccc1C(=O)CN`: the growth inhibition in assay [1] (setting [7]) was -3%; in assay [1] (setting [8]), -2%; in assay [1] (at 50.0 µM), 16.4%; in assay [2] (setting [7]), 0%; in assay [2] (setting [8]), -3%; in assay [2] (at 50.0 µM) it was -6%. Further, the growth inhibition in assay [3] (setting [7]) was -1%; in assay [3] (setting [8]) it was 0%; in assay [3] (at 50.0 µM), -4.2%; in assay [4] (setting [7]), -5%; in assay [4] (setting [8]), -3%; in assay [4] (at 50.0 µM), 81.3% (active). The growth inhibition is -2% in assay [5] (setting [7]); -9% in assay [5] (setting [8]); -13.1% in assay [5] (at 50.0 µM); -1% in assay [6] (setting [7]); -3% in assay [6] (setting [8]); 12.9% in assay [6] (at 50.0 µM).

For the molecule `CC1CN1C1=C(F)C(=O)C(N2CC2C)=C(F)C1=O` (stereo unspecified), the growth inhibition is 98% (active) in assay [1] (setting [7]); 99% (active) in assay [1] (setting [8]); 90.8% (active) in assay [1] (at 50.0 µM); 100% (active) in assay [2] (setting [7]); 99% (active) in assay [2] (setting [8]); 94% (active) in assay [2] (at 50.0 µM). The growth inhibition in assay [3] (setting [7]) was 99% (active); in assay [3] (setting [8]) it was 99% (active); in assay [3] (at 50.0 µM), 91% (active); in assay [4] (setting [7]) it was 99% (active); in assay [4] (setting [8]), 99% (active); in assay [4] (at 50.0 µM) it was 91% (active). Besides, the growth inhibition was 99% (active) in assay [5] (setting [7]); 99% (active) in assay [5] (setting [8]); 92.5% (active) in assay [5] (at 50.0 µM); 99% (active) in assay [6] (setting [7]); 99% (active) in assay [6] (setting [8]); 91.5% (active) in assay [6] (at 50.0 µM).
